Experimental data taken from PubChem BioAssay (NCI).
This is part of a sample that, as a whole, favours compounds with a hit. Of some 79,000 tested, about 15% had one in any assay. A number with no mark means an inactive call. Active and inactive are the calls of the source. Rule as the data show it: active = growth inhibition above about 70%; inactive = the rest.

Experiments:
[1] = NCI Yeast Anticancer Drug Screen. Data for the rad50 strain (AID 155);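 also: 0% = growth of vehicle-only cultures of the same strain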; conditions: S. cerevisiae rad50 strain growth inhibition; at 50.0 µM; active compounds read high
How it was run: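 Relative growth inhibition (compound vs vehicle) was measured in yeast with a defined repair-gene alteration.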

[2] = NCI Yeast Anticancer Drug Screen. Data for the mec2-1 strain (AID 157); conditions: S. cerevisiae mec2-1 strain, at 50.0 µM, active compounds read high
How it was run: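 Strain: mec2-1 (DNA repair/cell cycle alteration). Compound exposure, then growth measured; inhibition expressed relative to vehicle.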

[3] = NCI Yeast Anticancer Drug Screen. Data for the sgs1 mgt1 strain (AID 161);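 also: 0% = growth of cultures given vehicle only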; conditions: S. cerevisiae sgs1 mgt1 strain, at 50.0 µM, active compounds read high
How it was run: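 Genetically altered yeast, compound exposure, growth inhibition relative to vehicle.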

[4] = NCI Yeast Anticancer Drug Screen. Data for the cln2 rad14 strain (AID 165);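 also: 0% = growth equal to vehicle treated cultures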; conditions: S. cerevisiae cln2 rad14 strain, at 50.0 µM, active compounds read high
How it was run: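 Compounds are applied to the cln2 rad14 yeast strain, and growth is then compared with that of vehicle-treated cultures to give inhibition.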

[5] = NCI Yeast Anticancer Drug Screen. Data for the mlh1 rad18 strain (AID 175); conditions: S. cerevisiae mlh1 rad18 strain growth inhibition; at 50.0 µM; active compounds read high
How it was run: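 Read-out is yeast growth inhibition, calculated against vehicle-only controls. The compound was applied to a strain engineered with DNA damage repair alterations.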

[6] = NCI Yeast Anticancer Drug Screen. Data for the bub3 strain (AID 167); conditions: S. cerevisiae bub3 mutant strain, at 50.0 µM, active compounds read high
How it was run: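 Screening used yeast with an engineered genetic alteration affecting cell cycle control. Compound-exposed cultures were compared with vehicle cultures, and reduced growth was taken as inhibition.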

C[Si](C)(C)[C@@]1([Se]c2ccccc2)CC[C@@H]1C(=O)c1ccccc1
growth inhibition [1]: -11.6%
growth inhibition [2]: -26.4%
growth inhibition [3]: -26.4%
growth inhibition [4]: -18.2%
growth inhibition [5]: -23.9%

CC(=O)C1(O)CCC2(O)C3(O)CC=C4CC(O)CCC4(C)C3CC(OC(=O)c3ccc(O)cc3)C12C (stereo not given)
growth inhibition [1]: 8.5%
growth inhibition [2]: 2.85%
growth inhibition [3]: -12.8%
growth inhibition [4]: -1.7%
growth inhibition [5]: -50.4%

COc1cc(C)c(C(CC(=O)O)CC(=O)N(CCCl)CCCl)cc1C(C)C (stereo not given)
growth inhibition [1]: 60.4%
growth inhibition [2]: 4.3%
growth inhibition [3]: 20.1%
growth inhibition [4]: 28.2%
growth inhibition [5]: 57.6%

CCOC(=O)C[S][Sn]([Cl])([Cl])[S]CC(=O)OCC
growth inhibition [1]: 0.6%
growth inhibition [2]: -1.15%
growth inhibition [3]: -3.65%
growth inhibition [4]: -32%
growth inhibition [5]: -18.1%

CCCCP(CCCC)CCCC
growth inhibition [1]: -10%
growth inhibition [2]: 0.95%
growth inhibition [3]: 4.15%
growth inhibition [4]: 19.2%
growth inhibition [5]: 19.6%

COc1cccc(C2CC(=O)c3cccn32)c1 (stereo not given)
growth inhibition [1]: 11.3%
growth inhibition [2]: 1.65%
growth inhibition [3]: -4.7%
growth inhibition [4]: 21.3%
growth inhibition [6]: -5.25%
growth inhibition [5]: -17.2%

O=c1ccn(C2OC(CO)C(O)C2[Se]c2ccccc2)c(=O)[nH]1 (stereo not given)
growth inhibition [1]: 4%
growth inhibition [2]: -9.45%
growth inhibition [3]: 16.8%
growth inhibition [4]: 6.05%
growth inhibition [5]: 27.1%

CC1CCC2C(C)C3C(CC4C5CCC6CC(O)CCC6(C)C5CCC43C)N2C1 (stereo not given)
growth inhibition [1]: 17.1%
growth inhibition [2]: 23.4%
growth inhibition [3]: 17.5%
growth inhibition [4]: -29.1%
growth inhibition [5]: 15.7%

CCC[CH2][Sn]1([CH2]CCC)[O]CC2(CCCCC2)C[O]1
growth inhibition [1]: 99.6% (active)
growth inhibition [2]: 99.8% (active)
growth inhibition [3]: 99.2% (active)
growth inhibition [4]: 99.5% (active)
growth inhibition [5]: 99.6% (active)

COc1ccc2c(c1)C1(C)CCN(CCc3ccccc3)C(C2)C1C (stereo not given)
growth inhibition [1]: 24.9%
growth inhibition [2]: 15.4%
growth inhibition [3]: 20.7%
growth inhibition [4]: 0.05%
growth inhibition [5]: 24.4%

CCCCCCCCSP(SCCCCCCCC)SCCCCCCCC
growth inhibition [1]: -11.8%
growth inhibition [2]: -0.1%
growth inhibition [3]: -25.3%
growth inhibition [4]: 2.7%
growth inhibition [5]: 0.9%

CC(=O)Nc1cc([As](C)(=O)O)ccc1O
growth inhibition [1]: -10.3%
growth inhibition [2]: 1.75%
growth inhibition [3]: 1.95%
growth inhibition [4]: -41.5%
growth inhibition [5]: -1.85%

COS(=O)(=O)c1ccc(C)cc1
growth inhibition [1]: 24.2%
growth inhibition [2]: -1.85%
growth inhibition [4]: 12.7%
growth inhibition [6]: -7.7%
growth inhibition [5]: -3.75%

CC1(C)N=C(N)N=C(N)N1c1ccc(CCCCc2cc(Cl)ccc2S(=O)(=O)F)c(Cl)c1
growth inhibition [1]: 99.3% (active)
growth inhibition [2]: 99.7% (active)
growth inhibition [4]: 98.4% (active)
growth inhibition [6]: 98.5% (active)
growth inhibition [5]: 99.6% (active)

NC(=O)c1c[se]c(C2OC(CO)C(O)C2O)n1 (stereo not given)
growth inhibition [1]: -13.1%
growth inhibition [2]: -8.75%
growth inhibition [4]: -3.25%
growth inhibition [6]: -14.8%
growth inhibition [5]: -9.95%

CN1C(c2cccnc2)=NCC12CCCC2
growth inhibition [1]: -2.95%
growth inhibition [2]: -10.1%
growth inhibition [4]: -17.2%
growth inhibition [6]: -10.2%
growth inhibition [5]: -9.45%

COC12CC3(C)C(C4=CC(=O)OC4)CCC3(O)C3CCC4=CC(=O)CCC4(CO1)C32 (stereo not given)
growth inhibition [1]: -1.85%
growth inhibition [2]: -10.2%
growth inhibition [4]: 15.8%
growth inhibition [6]: -16.9%
growth inhibition [5]: 6.6%

COc1cc2c(c(OC)c1OC)-c1ccc(SC)c(=O)cc1[C@@H](NC(C)=O)CC2
growth inhibition [1]: -12.4%
growth inhibition [2]: -16.9%
growth inhibition [3]: -19.1%
growth inhibition [6]: -27.4%
growth inhibition [5]: -7.3%

CN1CCC(O)(c2ccccc2)C(C(O)c2ccccc2)C1 (stereo not given)
growth inhibition [1]: 5.2%
growth inhibition [2]: -21.7%
growth inhibition [4]: -8.55%
growth inhibition [6]: -23.9%
growth inhibition [5]: -20.6%

CCC[CH2][Sn]([CH2]CCC)[CH2]CCC.CCC[CH2][Sn]([CH2]CCC)[CH2]CCC
growth inhibition [1]: 99.4% (active)
growth inhibition [2]: 99.7% (active)
growth inhibition [4]: 99.5% (active)
growth inhibition [6]: 99.7% (active)
growth inhibition [5]: 99.2% (active)

Cc1cccnc1NN=O
growth inhibition [1]: -8.25%
growth inhibition [2]: -23.9%
growth inhibition [4]: 10%
growth inhibition [6]: -20.2%
growth inhibition [5]: 13.6%

N#CS.N=C=S.N=C=S.[Co+3].[NH-]CC[NH-].[NH-]CC[NH-]
growth inhibition [1]: 10.5%
growth inhibition [2]: 10.2%
growth inhibition [4]: 3.5%
growth inhibition [6]: 27.9%
growth inhibition [5]: 10.7%

CNC1=C(N2CC2)C(=O)C(NC)=C(N2CC2)C1=O
growth inhibition [1]: 7.7%
growth inhibition [2]: 28.3%
growth inhibition [4]: 10.8%
growth inhibition [6]: 13.8%
growth inhibition [5]: 36.4%

O=C([CH-]C(=O)c1ccccc1)c1ccccc1.[CH2-]C.[CH2-]C.[Tl+3]
growth inhibition [1]: 52.3%
growth inhibition [2]: 35.6%
growth inhibition [3]: 37.2%
growth inhibition [6]: 60.1%
growth inhibition [5]: 55.1%

CC[O-].CC[O-].O=C([CH-]C(=O)c1ccccc1)c1ccccc1.O=C([CH-]C(=O)c1ccccc1)c1ccccc1.[Ti+4]
growth inhibition [1]: 34.3%
growth inhibition [2]: 30.9%
growth inhibition [3]: 29.1%
growth inhibition [6]: 52.7%
growth inhibition [5]: 26.1%

CCOP(=S)(Oc1ccccc1[N+](=O)[O-])c1ccccc1 (stereo not given)
growth inhibition [1]: 6.85%
growth inhibition [2]: 7.4%
growth inhibition [4]: 25.8%
growth inhibition [6]: 18.9%
growth inhibition [5]: 10.2%

COc1ccc(C=C(C#N)C#N)cc1OC
growth inhibition [1]: -2.8%
growth inhibition [2]: -8.15%
growth inhibition [4]: -24.2%
growth inhibition [6]: -1.3%
growth inhibition [5]: -0.25%

N#CC(C#N)=Cc1ccccc1[N+](=O)[O-]
growth inhibition [1]: 41.9%
growth inhibition [2]: 17.2%
growth inhibition [4]: 25.6%
growth inhibition [6]: 39.8%
growth inhibition [5]: 29.7%

COc1cccc(N2CCNCC2)c1
growth inhibition [1]: -5.2%
growth inhibition [2]: -12.6%
growth inhibition [4]: 4.2%
growth inhibition [6]: -6.6%
growth inhibition [5]: 25.1%

O=C1C(Br)=C(N2CC2)C(=O)C(Br)=C1N1CC1
growth inhibition [1]: 96% (active)
growth inhibition [2]: 88% (active)
growth inhibition [4]: 79.2% (active)
growth inhibition [6]: 39%
growth inhibition [5]: 97% (active)

CNC(=O)CCl
growth inhibition [1]: 5.65%
growth inhibition [2]: 3.4%
growth inhibition [4]: -7.15%
growth inhibition [6]: -0.75%
growth inhibition [5]: 6.4%

CC(=O)CC(C)=O
growth inhibition [1]: -7.2%
growth inhibition [2]: 3.8%
growth inhibition [4]: -11.3%
growth inhibition [6]: 1.7%
growth inhibition [5]: 1.8%

CCC[P+](CCC)(CCC)CCCCCCCCCC[P+](CCC)(CCC)CCC
growth inhibition [1]: -2.65%
growth inhibition [2]: -13%
growth inhibition [4]: -21.2%
growth inhibition [6]: -1.15%
growth inhibition [5]: -0.5%

CC1(C)N=C(N)N=C(N)N1c1ccc(OCCCOc2ccc(S(=O)(=O)F)cc2)cc1
growth inhibition [1]: 35.1%
growth inhibition [2]: 72.8% (active)
growth inhibition [4]: -7.65%
growth inhibition [6]: 31.5%
growth inhibition [5]: 84.5% (active)

Cc1ccc(N2CCNCC2C)cc1 (stereo not given)
growth inhibition [1]: 6.15%
growth inhibition [2]: -13.2%
growth inhibition [4]: 8.95%
growth inhibition [6]: -9.25%
growth inhibition [5]: 11.2%

O=N[O-].O=N[O-].[Co].[NH-]CC[N-]CCO.[NH-]CC[N-]CCO
growth inhibition [1]: 37.6%
growth inhibition [2]: -0.7%
growth inhibition [4]: 14.9%
growth inhibition [6]: 5.7%
growth inhibition [5]: 7.55%

O=C([CH-]C(=O)c1ccccc1)c1ccccc1.O=C([CH-]C(=O)c1ccccc1)c1ccccc1.[OH-].[OH-].[Ti+4]
growth inhibition [1]: 6.25%
growth inhibition [2]: -9.65%
growth inhibition [3]: -6.85%
growth inhibition [6]: 36.9%
growth inhibition [5]: 8.7%

CCCCOP(=S)(OCCCC)Oc1ccc(Cl)cc1Cl
growth inhibition [1]: -4.95%
growth inhibition [2]: -41.4%
growth inhibition [4]: -0.25%
growth inhibition [6]: 17.5%
growth inhibition [5]: -1.95%

O=C(CC(=O)c1ccccc1)c1ccccc1.[Tl]
growth inhibition [1]: 96.2% (active)
growth inhibition [2]: 91.5% (active)
growth inhibition [3]: 97.5% (active)
growth inhibition [6]: 88.7% (active)
growth inhibition [5]: 98.1% (active)

c1ccc([As](c2ccccc2)c2ccccc2)cc1
growth inhibition [1]: 0.75%
growth inhibition [2]: -0.95%
growth inhibition [4]: -3.3%
growth inhibition [6]: -3.95%

NC1C(=O)NC(=O)NC1=O
growth inhibition [1]: 4.2%
growth inhibition [2]: 11.4%
growth inhibition [4]: 15.1%
growth inhibition [6]: 4.6%
growth inhibition [5]: 22.8%

S=C1c2ccc(Cl)cc2-n2cnnc2C2CSCN12 (stereo not given)
growth inhibition [1]: -4.1%
growth inhibition [2]: 10.8%
growth inhibition [4]: 0.9%
growth inhibition [6]: -6.1%
growth inhibition [5]: 26.4%

Cc1ccc(O)cc1C
growth inhibition [1]: 9.95%
growth inhibition [2]: 14.1%
growth inhibition [4]: 26.8%
growth inhibition [6]: 3.75%
growth inhibition [5]: 7.95%

CN1CN(c2ccccc2)C2(CCN(Cc3csc4ccccc34)CC2)C1=O
growth inhibition [1]: -50.9%
growth inhibition [2]: -31.5%
growth inhibition [4]: -1.3%
growth inhibition [6]: -7.1%
growth inhibition [5]: -20.1%

CN(C)C(=O)CCCc1ccc(N(CCCl)CCCl)cc1
growth inhibition [1]: 19.6%
growth inhibition [2]: -1.85%
growth inhibition [4]: 9.55%
growth inhibition [6]: -0.9%
growth inhibition [5]: 9.6%

CC(=O)C(I)C(C)=O.[Cr]
growth inhibition [1]: 2.45%
growth inhibition [2]: -18.9%
growth inhibition [4]: 16.4%
growth inhibition [6]: 14.4%
growth inhibition [5]: 5.4%

O=C(CC(=O)c1ccccc1)c1ccccc1.O=C(CC(=O)c1ccccc1)c1ccccc1.[Pd]
growth inhibition [1]: 20.5%
growth inhibition [2]: 4.9%
growth inhibition [3]: 6.7%
growth inhibition [6]: 6.05%
growth inhibition [5]: 19.8%

O=S(=O)(F)c1ccccc1S(=O)(=O)Cl
growth inhibition [1]: 11.7%
growth inhibition [2]: -2.55%
growth inhibition [4]: 16.4%
growth inhibition [6]: 12.4%
growth inhibition [5]: 21.6%
